Test [1] in a line: qHTS assay to identify small molecule antagonists of the androgen receptor (AR) signaling pathway using the MDA cell line in the presence of 0.5 nM R1881 - cell viability counter screen (AID 1259242). Also: nearly all actives have a fitted effect of over 45% in size. The essentials: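 Viability of MDA-kb2 cells was multiplexed with the luciferase AR readout; after 16 hr with compounds and R1881 at 0.5 nM final, CellTiter-Fluor fluorescence was recorded.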
(qHTS replaces the single test concentration by a dilution series.)

For test [2], the target named is Estrogen receptor (Homo sapiens) (UniProt P03372). Kind of test: qHTS assay to identify small molecule antagonists of the estrogen receptor alpha (ER-alpha) signaling pathway using the BG1 cell line in the presence of 0.1 nM 17-beta-estradiol (AID 1259244). Also: nearly all actives have a fitted effect of over 50% in size. The essentials:
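Estradiol at 0.1 nM (final) stimulates the endogenous ER-alpha of VM7Luc4E2 cells carrying an ERE-driven luciferase; compounds are co-incubated 22 h at 37C and luciferase output quantified by luminescence.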

The nature of test [3]: qHTS assay to identify small molecule phospholipidosis (PLD) inducers (AID 1259344; active = well fitted curve in the direction sought with a large enough effect; an effect the other way counts as inactive or inconclusive). The essentials: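 HepG2 cells, 900/well, treated with compound plus LipidTOX Red for 24 h at 37 C; amiodarone positive and DMSO negative controls. Fixed with paraformaldehyde/Hoechst, then high-content imaging scored LipidTOX pit count and integrated intensity per well and per cell.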
Test [4] in a line: qHTS assay to identify small molecule HDAC inhibitors (AID 1259364). Also: potency is read from the fitted curve at half-maximal effect.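 Also: wild-type HCT-116 cells with endogenous class I/II HDAC activity; nearly all actives have a fitted effect of over 45% in size.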 The essentials: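 Read-out: luminescence of HDAC-Glo I/II reagent, 30 min RT, reflecting class I/II deacetylase activity in whole HCT-116 cells pre-exposed 2 h to DMSO-dissolved compounds.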
Test [5] can be described thus: qHTS assay to identify small molecule HDAC inhibitors - cell viability counter screen (AID 1259365). Also: series mostly up to about 92 µM; nearly all actives have a fitted effect of over 50% in size. The essentials: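 To flag cytotoxic hits, 1,500 wild-type HCT-116 cells per well, plated the day before, receive test compounds for 2hr at 37 C before CellTiter-Glo reagent and a luminescence read.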
Test [6] can be described thus: qHTS assay to identify small molecule agonists of the sonic hedgehog signaling (Shh) pathway - cell viability counter screen (AID 1259366). Also: nearly all actives have a fitted effect of over 50% in size. In short, it runs like this: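 Fluorescence from CellTiter-Fluor reports live cells in this counter screen. NIH/3T3-derived Gli1-Luc reporter cells receive test compounds for 24hr at 37C; reagent goes in at 23hr.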
Test [7] in a line: qHTS assay to identify small molecule antagonists of the sonic hedgehog signaling (Shh) pathway - cell viability counter screen (AID 1259367). Also: nearly all actives have a fitted effect of over 55% in size. In short, it runs like this:
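NIH/3T3-derived Gli1-Luc reporter cells, 2,000/well, plated 4 hr before compound addition, then stimulated with conditioned medium for 24 hr at 37C. Viability measured in the same wells by CellTiter-Fluor fluorescence, reagent added at 23 hr for 1 hr.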

Test [8] can be described thus: qHTS assay to identify small molecule agonists of the sonic hedgehog signaling (Shh) pathway (AID 1259368; calls by dose curve;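 also: NIH/3T3-derived 3T3Gli1-Luc cells carrying a stable Gli1-driven firefly luciferase reporter; series mostly up to about 92 µM; nearly all actives have a fitted effect of over 15% in size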). The essentials: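 A Gli1 transcriptional response element controlled firefly luciferase in 3T3Gli1-Luc cells. Compounds and a positive control were added 4 hr after plating, and cells were incubated a further 24 hr at 37 C before luminescence detection.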
The nature of test [9]: qHTS assay to identify small molecule antagonists of the sonic hedgehog signaling (Shh) pathway (AID 1259369; calls by dose curve; also: nearly all actives have a fitted effect of over 45% in size; also: potency is read from the fitted curve at half-maximal effect). The essentials:
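For antagonist detection, the reporter line received test compounds together with conditioned medium, incubated 24hr at 37 C, 5% CO2, then luminescence was recorded following 30min room-temperature luciferase reagent incubation.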

The record followed here is PubChem BioAssay (Tox21).

Unmarked numbers belong to inactive results. Results filed as inconclusive are left out. Calls of active or inactive are those of the source. Unless noted, calls follow the shape of the dose curve; as a rule, active = well fitted curve in the direction sought with a large enough effect in the repeat runs; inconclusive = weak or mixed curves; inactive = no such curve, though single readings can be large; an effect the other way counts as inactive or inconclusive.

Chain of Estrogen receptor (Homo sapiens) (P03372 whole entry, looked up): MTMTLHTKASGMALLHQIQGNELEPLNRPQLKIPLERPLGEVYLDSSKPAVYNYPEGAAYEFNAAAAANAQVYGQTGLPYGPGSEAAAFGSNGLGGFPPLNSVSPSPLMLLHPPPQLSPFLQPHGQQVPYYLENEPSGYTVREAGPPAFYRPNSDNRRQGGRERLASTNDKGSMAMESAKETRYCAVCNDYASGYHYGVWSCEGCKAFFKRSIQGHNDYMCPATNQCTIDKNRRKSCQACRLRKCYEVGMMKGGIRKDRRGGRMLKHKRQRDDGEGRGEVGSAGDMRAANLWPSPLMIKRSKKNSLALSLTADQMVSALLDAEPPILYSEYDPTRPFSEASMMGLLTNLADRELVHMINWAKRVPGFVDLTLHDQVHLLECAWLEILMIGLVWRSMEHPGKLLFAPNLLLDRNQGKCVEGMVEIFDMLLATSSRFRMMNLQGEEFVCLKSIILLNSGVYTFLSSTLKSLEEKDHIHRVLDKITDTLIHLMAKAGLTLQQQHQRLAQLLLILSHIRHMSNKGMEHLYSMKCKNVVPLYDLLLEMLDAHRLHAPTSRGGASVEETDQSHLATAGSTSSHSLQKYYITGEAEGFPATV

Consider `NNc1nnc(NN)c2ccccc12`, for which the result in [1], in [3], in test [5] and in [8] was inactive. For the same compound, the Potency result in test [2], in [4], in [6], in test [7] and in test [9] was “inactive” each time.
For `Cc1c(I)c(=O)n(-c2ccccc2)n1C`, the outcome in [1], in [3], in [5] and in test [8] was inactive. Moreover, the Potency result in test [2], in test [4], in [6], in test [7] and in test [9] was “inactive” throughout.
Take `O=C1c2ccccc2C(=O)c2cc(S(=O)(=O)O)ccc21`: the outcome in test [1], in [5] and in test [8] was inactive. The Potency entry in [2], in test [6], in test [7] and in test [9] was “inactive” each time. In [4], the Potency was 2.44 µM (active).
As to `C=C(C)C1CCC(C)(O)CC1` (centres undefined), the result in test [1] and in test [5] was inactive. In addition, the Potency result in [2], in [4], in [6], in [7] and in [9] was “inactive” throughout.
In the case of `O=S(=O)(O)c1cc(O)c2ccc(Nc3ccccc3)cc2c1`, the outcome in [1], in test [5] and in [8] was inactive. The Potency entry in [2], in test [6], in test [7] and in test [9] was “inactive” in each case. Moreover, the Potency in test [4] was 24.3 µM (active).
On to `CNC(=O)[C@H]1O[C@@H](n2cnc3c(NCc4cc(Cl)ccc4OCc4cc(C)no4)ncnc32)[C@H](O)[C@@H]1N`, for which the result in [1], in test [5] and in test [8] was inactive. Moreover, the Potency entry in [2], in [4], in [6], in test [7] and in test [9] was “inactive” each time.
On to `CC1=CCC(C(C)C)=CC1`, for which the result in [1], in [5] and in [8] was inactive. Moreover, the Potency result in test [2], in [4], in test [6], in test [7] and in test [9] was “inactive” throughout.
For the compound `O=C1CC(c2ccc(Cl)cc2)CC(=O)N1`, the result in [1] and in test [5] was inactive. The Potency entry in test [2], in [4], in test [6], in test [7] and in test [9] was “inactive” each time.
For the compound `CCCOC(=O)C(C)O` (centres undefined), the outcome in [1], in test [5] and in test [8] was inactive. Further, the Potency result in test [2], in test [4], in [6], in test [7] and in test [9] was “inactive” each time.
Regarding `CCCCCCCCC1CCC(=O)O1` (centres undefined), the result in [1], in [5] and in [8] was inactive. The Potency entry in test [2], in test [4], in test [6], in [7] and in test [9] was “inactive” in each case.
As for `CC(C)(C)c1n[nH]c(=S)n(N)c1=O`, the result in [1], in test [5] and in test [8] was inactive. The Potency entry in test [2], in test [4], in test [6], in test [7] and in test [9] was “inactive” throughout.
With `O=C(O)c1ccc(Cl)cc1Cl`, the outcome in test [1], in test [5] and in test [8] was inactive. In addition, the Potency result in [2], in test [4], in test [6], in test [7] and in test [9] was “inactive” throughout.
For the compound `Cc1ccc2c(c1)OCC(=O)CO2`, the outcome in test [1], in [5] and in [8] was inactive. Also, the Potency entry in [2], in test [4], in [6], in test [7] and in test [9] was “inactive” each time.
Turning to `c1ccc2nccnc2c1`, the outcome in [1] and in test [5] was inactive. Also, the Potency result in test [2], in [4], in test [6], in test [7] and in [9] was “inactive” each time.
As for `CCCCCCCCCC(C)=O`, the result in test [1], in test [5] and in test [8] was inactive. For the same compound, the Potency result in test [2], in test [4], in test [6], in test [7] and in [9] was “inactive” each time.
With `CC(C)CCCC(C)(C)O`, the result in test [1], in test [5] and in [8] was inactive. The Potency entry in test [2], in test [4], in test [6], in test [7] and in test [9] was “inactive” in each case.
Consider `Nc1cccc(O)c1`, for which the result in [1], in [5] and in test [8] was inactive. The Potency entry in test [2], in [4], in test [6], in [7] and in test [9] was “inactive” throughout.
On to `CCn1ccc(NS(=O)(=O)c2ccc(N)cc2)nc1=O`, for which the outcome in [1], in test [5] and in [8] was inactive. Besides, the Potency entry in test [2], in test [4], in [6], in test [7] and in test [9] was “inactive” each time.
For `COCCc1ccc(OCC2CO2)cc1` (centres undefined), the outcome in [1], in test [5] and in test [8] was inactive. Besides, the Potency result in test [2], in test [4], in test [6], in [7] and in test [9] was “inactive” each time.
For `CCCCCCN`, the outcome in [1], in test [5] and in [8] was inactive. Further, the Potency entry in test [2], in [4], in [6] and in test [7] was “inactive” throughout. Moreover, in test [9], the Potency is 61.1 µM (active).
With `O=C1CCCC(=O)O1`, the result in test [1], in test [5] and in test [8] was inactive. Moreover, the Potency result in test [2], in test [4], in [6], in test [7] and in test [9] was “inactive” throughout.
Turning to `CC(=O)c1ccc2c(c1)Cc1ccccc1-2`, the outcome in test [1] and in [5] was inactive. In addition, the Potency result in test [2], in [6], in [7] and in [9] was “inactive” each time. The Potency in test [4] is 27.3 µM (active).
In the case of `On1nnc2ccccc21`, the result in test [1] and in [5] was inactive. Also, the Potency entry in test [2], in test [4], in test [6], in [7] and in [9] was “inactive” throughout.
With `Cc1[nH]cnc1-c1ccc(Cl)cc1`, the result in test [1], in [5] and in test [8] was inactive. For the same compound, the Potency entry in test [2], in test [4], in test [6], in test [7] and in [9] was “inactive” throughout.
On to `C=C(C)C(=O)OCc1ccccc1`, for which the outcome in [1] and in test [5] was inactive. In addition, the Potency entry in [2], in test [4], in [6], in test [7] and in test [9] was “inactive” each time.
`CN(C)CCOCCO`: the result in test [1], in [5] and in test [8] was inactive. In addition, the Potency entry in test [2], in [4], in [6], in [7] and in test [9] was “inactive” each time.
